The structures appear in SMILES notation. For some of these results: Entries with a potency or affinity are not part of this list.

What all share (parameters): scale not given: direction of the effect not stated beside the values
The target in experiment [1] is Protein translocase subunit SecA (Escherichia coli (strain K12)) (UniProt P10408). The experiment in a line: Assay to Identify E. coli SecA ATPase Inhibitors. The format is functional. To be noted: 30 µM.
In experiment [2] the target is T1, Ubiquitin-activating enzyme e1, putative (Leishmania donovani (strain BPK282A1)) (UniProt E9BSI1).
T1 sequence (whole entry): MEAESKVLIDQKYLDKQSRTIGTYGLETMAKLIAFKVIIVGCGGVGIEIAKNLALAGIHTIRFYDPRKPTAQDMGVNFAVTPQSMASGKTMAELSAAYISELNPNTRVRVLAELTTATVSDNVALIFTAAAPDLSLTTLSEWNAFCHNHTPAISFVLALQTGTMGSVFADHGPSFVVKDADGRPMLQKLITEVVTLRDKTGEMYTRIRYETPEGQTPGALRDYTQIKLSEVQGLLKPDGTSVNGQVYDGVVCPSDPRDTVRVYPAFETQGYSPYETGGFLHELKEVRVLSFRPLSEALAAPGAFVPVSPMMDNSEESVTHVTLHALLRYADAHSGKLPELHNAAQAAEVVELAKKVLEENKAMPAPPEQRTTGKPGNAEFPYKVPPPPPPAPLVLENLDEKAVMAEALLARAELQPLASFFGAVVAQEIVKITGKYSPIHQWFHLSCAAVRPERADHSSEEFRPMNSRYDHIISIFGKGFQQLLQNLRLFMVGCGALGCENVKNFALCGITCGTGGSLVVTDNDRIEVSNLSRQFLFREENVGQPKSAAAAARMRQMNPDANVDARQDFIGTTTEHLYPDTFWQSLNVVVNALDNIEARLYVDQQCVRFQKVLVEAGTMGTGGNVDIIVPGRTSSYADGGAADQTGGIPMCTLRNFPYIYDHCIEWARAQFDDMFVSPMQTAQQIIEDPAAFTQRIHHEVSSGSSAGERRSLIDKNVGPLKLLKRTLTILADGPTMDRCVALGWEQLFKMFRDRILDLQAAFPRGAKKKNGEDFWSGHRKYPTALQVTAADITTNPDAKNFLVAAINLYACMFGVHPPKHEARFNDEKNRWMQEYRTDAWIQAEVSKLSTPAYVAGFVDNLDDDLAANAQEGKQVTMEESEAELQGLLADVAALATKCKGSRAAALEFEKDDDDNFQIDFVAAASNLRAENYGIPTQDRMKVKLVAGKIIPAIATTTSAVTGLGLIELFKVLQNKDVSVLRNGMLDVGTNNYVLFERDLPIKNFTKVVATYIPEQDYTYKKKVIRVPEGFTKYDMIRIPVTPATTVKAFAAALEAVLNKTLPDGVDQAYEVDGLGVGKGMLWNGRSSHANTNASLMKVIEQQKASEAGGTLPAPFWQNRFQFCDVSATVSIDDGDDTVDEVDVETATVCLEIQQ
In words: Leishmania donovani Ubiquitin Activating Enzyme (LdE1). The format is functional. To be noted: 30 µM.

The target of experiment [3] is AMP-activated protein kinase, AMPK (Homo sapiens) (UniProt P54646+O43741+P54619+Q9UGJ0+Q9Y478+Q13131+Q9UGI9). In words: AMP-dependent Kinase enzyme assay. An in vitro enzyme assay that detects ADP turnover that is directly proportional to AMPK activity. This uses naive AMPK that is activated during the assay with MK-8722. It counts as functional. To be noted: 30 µM.

Experiment [4] concerns the target Sialic acid-binding Ig-like lectin 9 (Homo sapiens) (UniProt Q9Y336). The experiment in a line: Hs-Siglec9 ALPHAscreen SOP 20170721. To be noted: 10 µM. In general terms: Bead proximity is the source of the signal in Alpha formats.
Another experiment relates to Trypanosoma cruzi. In words: Trypanosoma cruzi phosphomannomutase and mannose-1-phosphate guanylyltransferase assay. Conditions: 10 µM. It counts as functional.
Experiment [5] has as its target T2, Arginase-2, mitochondrial (Homo sapiens) (UniProt P78540).
T2 sequence (whole entry): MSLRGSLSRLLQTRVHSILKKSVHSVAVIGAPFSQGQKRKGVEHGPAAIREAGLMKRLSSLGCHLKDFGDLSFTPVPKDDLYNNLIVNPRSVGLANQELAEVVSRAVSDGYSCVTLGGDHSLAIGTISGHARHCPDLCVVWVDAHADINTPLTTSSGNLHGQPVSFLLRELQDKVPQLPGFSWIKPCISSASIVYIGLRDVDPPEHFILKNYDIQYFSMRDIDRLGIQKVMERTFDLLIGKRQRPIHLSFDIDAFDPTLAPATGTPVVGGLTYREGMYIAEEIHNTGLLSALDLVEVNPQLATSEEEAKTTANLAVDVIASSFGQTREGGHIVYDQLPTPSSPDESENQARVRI
In words: in vitro enzyme assay to detect the production of urea directly proportional to the activity of Arginase II. Also: in the data most compounds retested in dose-response had high values. It counts as functional. Conditions: 33.3 µM.

Experiment [6] has as its target T3, Proteasome subunit beta (Trypanosoma cruzi) (UniProt O96673).
T3 sequence (whole entry): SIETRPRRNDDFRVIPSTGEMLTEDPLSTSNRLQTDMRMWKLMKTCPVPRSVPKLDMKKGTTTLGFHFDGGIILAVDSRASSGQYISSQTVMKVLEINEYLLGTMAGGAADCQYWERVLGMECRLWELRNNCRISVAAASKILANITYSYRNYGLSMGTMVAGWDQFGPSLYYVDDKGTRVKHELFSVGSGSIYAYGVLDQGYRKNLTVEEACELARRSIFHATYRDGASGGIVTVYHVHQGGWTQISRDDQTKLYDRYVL
In words: Trypanosoma cruzi proteasome chymotrypsin-like activity (TcProtChymo) assay. Also: in the data most compounds retested in dose-response had high values. Conditions: 9.37 µM. The format is functional.

Another experiment is filed under the species Homo sapiens. In words: To identify inhibition of the IFN signalling (Jak-Stat) pathway via expression of an eGFP reporter gene under the control of an IFN-stimulated response element (ISRE) containing MxA promoter. The format is functional. To be noted: 30 µM. Background: In a reporter assay the amount or activity of a reporter protein is the signal.

For experiment [7], the target named is T4, Tyrosyl-tRNA synthetase, putative (Trypanosoma cruzi (strain CL Brener)) (UniProt Q4DSP6).
T4 sequence (whole entry): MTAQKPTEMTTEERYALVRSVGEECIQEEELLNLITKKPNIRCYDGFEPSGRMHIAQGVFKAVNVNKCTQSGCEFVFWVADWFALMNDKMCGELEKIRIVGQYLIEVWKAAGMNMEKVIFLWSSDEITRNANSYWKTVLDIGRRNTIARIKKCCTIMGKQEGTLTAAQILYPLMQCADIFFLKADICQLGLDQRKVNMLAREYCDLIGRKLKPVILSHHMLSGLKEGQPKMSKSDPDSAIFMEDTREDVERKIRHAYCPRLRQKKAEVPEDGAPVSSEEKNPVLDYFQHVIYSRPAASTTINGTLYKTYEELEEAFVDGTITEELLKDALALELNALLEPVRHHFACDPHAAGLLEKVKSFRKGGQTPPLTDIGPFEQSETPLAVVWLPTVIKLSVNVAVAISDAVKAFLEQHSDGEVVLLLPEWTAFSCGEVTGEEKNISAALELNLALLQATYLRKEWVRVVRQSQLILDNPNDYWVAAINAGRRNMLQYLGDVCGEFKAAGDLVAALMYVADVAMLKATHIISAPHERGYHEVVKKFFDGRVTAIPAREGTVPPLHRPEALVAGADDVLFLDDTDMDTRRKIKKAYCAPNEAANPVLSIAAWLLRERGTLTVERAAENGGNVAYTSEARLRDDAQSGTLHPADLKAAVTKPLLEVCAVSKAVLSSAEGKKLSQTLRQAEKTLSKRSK
The experiment in a line: Trypanosoma cruzi tyrosyl tRNA synthetase (TcYRS) _High Tyrosine SOP. Also: in the data most compounds retested in dose-response had high values. The format is functional. Conditions: 30 µM.

For experiment [8], the target named is T4, Tyrosyl-tRNA synthetase, putative (Trypanosoma cruzi (strain CL Brener)). In words: Trypanosoma cruzi tyrosyl tRNA synthetase (TcYRS) SOP. It counts as functional. Conditions: 30 µM.
The target in experiment [9] is Chromo domain-containing protein 1 (Saccharomyces cerevisiae (strain ATCC 204508 / S288c) (Baker's yeast)) (UniProt P32657). The experiment in a line: ScCHD-1 Enzyme Inhibition Assay. Also: in the data most compounds retested in dose-response had high values. It counts as functional. To be noted: 30 µM.
Chain of Chromo domain-containing protein 1 (Saccharomyces cerevisiae (strain ATCC 204508 / S288c) (Baker's yeast)) (P32657 whole entry, the tested form may be a part): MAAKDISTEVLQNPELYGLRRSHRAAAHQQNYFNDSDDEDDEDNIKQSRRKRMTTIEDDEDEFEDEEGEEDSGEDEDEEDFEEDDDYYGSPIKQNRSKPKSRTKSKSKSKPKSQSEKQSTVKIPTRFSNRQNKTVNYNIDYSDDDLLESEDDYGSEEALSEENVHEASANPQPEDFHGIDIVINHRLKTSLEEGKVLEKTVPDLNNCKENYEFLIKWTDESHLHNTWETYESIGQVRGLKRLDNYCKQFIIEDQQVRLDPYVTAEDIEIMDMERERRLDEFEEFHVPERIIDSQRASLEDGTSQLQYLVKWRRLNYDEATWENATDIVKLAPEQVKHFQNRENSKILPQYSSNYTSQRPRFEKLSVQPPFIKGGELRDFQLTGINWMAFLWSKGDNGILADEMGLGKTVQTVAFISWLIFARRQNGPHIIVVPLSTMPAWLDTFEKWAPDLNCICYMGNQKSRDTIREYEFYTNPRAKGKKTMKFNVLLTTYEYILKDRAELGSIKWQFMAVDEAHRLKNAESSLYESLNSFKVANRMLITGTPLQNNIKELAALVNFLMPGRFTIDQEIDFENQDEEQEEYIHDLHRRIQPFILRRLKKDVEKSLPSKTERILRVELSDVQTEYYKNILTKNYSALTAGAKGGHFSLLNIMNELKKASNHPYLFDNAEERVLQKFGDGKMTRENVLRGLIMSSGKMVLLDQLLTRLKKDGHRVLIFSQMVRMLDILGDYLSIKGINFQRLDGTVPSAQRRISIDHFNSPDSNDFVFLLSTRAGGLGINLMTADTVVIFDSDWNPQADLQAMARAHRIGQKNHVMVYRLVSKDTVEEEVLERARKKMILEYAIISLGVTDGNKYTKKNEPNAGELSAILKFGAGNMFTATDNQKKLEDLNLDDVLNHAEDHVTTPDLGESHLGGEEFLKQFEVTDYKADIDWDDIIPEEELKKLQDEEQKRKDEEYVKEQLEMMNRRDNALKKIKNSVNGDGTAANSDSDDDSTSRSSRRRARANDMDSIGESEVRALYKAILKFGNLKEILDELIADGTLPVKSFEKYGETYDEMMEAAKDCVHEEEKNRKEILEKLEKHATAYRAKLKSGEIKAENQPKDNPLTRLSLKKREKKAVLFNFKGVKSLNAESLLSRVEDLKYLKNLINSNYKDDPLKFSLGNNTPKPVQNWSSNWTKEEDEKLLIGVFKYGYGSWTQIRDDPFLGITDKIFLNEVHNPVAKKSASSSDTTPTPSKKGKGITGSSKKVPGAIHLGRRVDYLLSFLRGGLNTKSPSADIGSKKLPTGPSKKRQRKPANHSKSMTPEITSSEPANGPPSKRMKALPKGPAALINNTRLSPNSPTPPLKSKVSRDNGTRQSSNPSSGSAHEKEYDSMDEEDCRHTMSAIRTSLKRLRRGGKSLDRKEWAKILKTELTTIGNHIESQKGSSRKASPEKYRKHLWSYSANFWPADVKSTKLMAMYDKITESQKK

Chain of Protein translocase subunit SecA (Escherichia coli (strain K12)) (P10408 whole entry): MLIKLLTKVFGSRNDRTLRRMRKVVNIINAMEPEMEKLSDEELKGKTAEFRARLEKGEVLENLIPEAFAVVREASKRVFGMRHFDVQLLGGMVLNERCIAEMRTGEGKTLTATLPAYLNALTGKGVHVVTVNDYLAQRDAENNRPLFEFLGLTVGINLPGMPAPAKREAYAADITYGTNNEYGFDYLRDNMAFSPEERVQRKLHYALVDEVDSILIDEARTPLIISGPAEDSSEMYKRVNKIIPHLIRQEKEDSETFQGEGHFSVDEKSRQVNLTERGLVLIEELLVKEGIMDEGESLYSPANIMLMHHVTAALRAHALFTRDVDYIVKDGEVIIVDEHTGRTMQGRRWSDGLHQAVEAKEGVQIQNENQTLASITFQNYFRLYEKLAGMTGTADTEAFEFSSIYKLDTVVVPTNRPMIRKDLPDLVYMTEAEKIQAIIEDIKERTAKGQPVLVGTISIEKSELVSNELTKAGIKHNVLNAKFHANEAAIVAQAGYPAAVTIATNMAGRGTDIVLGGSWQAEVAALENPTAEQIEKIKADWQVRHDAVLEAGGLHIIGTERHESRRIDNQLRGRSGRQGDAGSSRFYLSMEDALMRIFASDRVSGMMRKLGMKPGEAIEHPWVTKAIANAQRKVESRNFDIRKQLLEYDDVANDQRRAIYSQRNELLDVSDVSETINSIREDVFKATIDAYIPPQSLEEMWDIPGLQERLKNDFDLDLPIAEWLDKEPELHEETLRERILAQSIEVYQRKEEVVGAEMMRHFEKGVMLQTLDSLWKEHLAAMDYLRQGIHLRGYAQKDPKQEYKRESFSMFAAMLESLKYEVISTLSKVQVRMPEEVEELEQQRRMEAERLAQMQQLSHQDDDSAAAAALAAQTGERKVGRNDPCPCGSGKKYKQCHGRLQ
Chain of Sialic acid-binding Ig-like lectin 9 (Homo sapiens) (Q9Y336 whole entry): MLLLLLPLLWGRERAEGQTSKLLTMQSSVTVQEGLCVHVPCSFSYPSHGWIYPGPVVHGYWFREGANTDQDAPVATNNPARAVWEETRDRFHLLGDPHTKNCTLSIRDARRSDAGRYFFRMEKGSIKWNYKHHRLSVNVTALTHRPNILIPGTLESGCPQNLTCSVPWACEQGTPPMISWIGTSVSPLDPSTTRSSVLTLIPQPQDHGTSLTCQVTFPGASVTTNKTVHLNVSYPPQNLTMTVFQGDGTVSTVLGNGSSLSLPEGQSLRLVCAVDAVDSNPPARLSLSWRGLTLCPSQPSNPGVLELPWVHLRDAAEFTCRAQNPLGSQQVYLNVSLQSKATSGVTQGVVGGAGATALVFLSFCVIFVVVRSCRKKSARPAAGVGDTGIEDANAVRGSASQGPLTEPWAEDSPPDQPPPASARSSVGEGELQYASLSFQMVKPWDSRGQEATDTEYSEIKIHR

Take `CN(C)CCn1c(=O)oc2ccc(NC(=O)CC(C)(C)C)cc21`: the Percent Effect in experiment [1] was -5.92%; in experiment [2], 16%; in experiment [3], -6.21%; in [4], 19.3%; with Trypanosoma cruzi, 4.38%; in experiment [5], 14.1%. The Percent Effect in [6] stood at 7.67%; in the experiment filed under Homo sapiens it was 5.54%; in [7] it was 10.4%; in experiment [8], 23.5%; in experiment [9], 1.52%.

For `CN(CC(=O)NCc1ccccn1)CC1CCCN1c1cccnn1` (stereo not drawn), the Percent Effect in experiment [1] was -1.59%; in experiment [2] it was -5.41%; in experiment [3] it was -4.72%; in experiment [4], -0.887%; with Trypanosoma cruzi, -2.15%; in [5] it was -3.75%. Moreover, the Percent Effect in experiment [6] was 27.8%; in the experiment listed under Homo sapiens, 3.47%; in experiment [7], 8.91%; in experiment [8], 1.22%; in [9] it was -0.357%.

On to `COCCN1CCN(C(C)C(=O)Nc2ccnn2C(C)C)CC1` (stereo not drawn), for which the Percent Effect in [1] was -4.97%; in experiment [2], 2.7%; in [3] it was 2.76%; in experiment [4], 0.97%; in the experiment on Trypanosoma cruzi, -1.95%; in [5], 0.417%. Also, the Percent Effect was 7.35% in experiment [6]; -1.59% in the experiment filed under Homo sapiens; 4.95% in experiment [7]; 1.22% in experiment [8]; -1.09% in experiment [9].

For the compound `O=C1CC(NCc2ccncc2)CN1Cc1cccc(F)c1` (stereo not drawn), the Percent Effect was -3.06% in experiment [1]; -2.7% in experiment [2]; -0.958% in [3]; 0.392% in experiment [4]; -2.9% in the experiment with Trypanosoma cruzi; -2.86% in experiment [5]. The Percent Effect was 11.6% in [6]; -9.68% in the experiment filed under Homo sapiens; 1.59% in experiment [7]; 2.44% in experiment [8]; -0.358% in [9].

`CS(=O)(=O)NCCCN1CCCC1c1ccccc1` (stereo not drawn): the Percent Effect in experiment [1] is -4.36%; in experiment [2], 5.06%; in experiment [3], -1.23%; in [4], 6.79%; in the experiment with Trypanosoma cruzi, 1.42%; in [5], 3.04%. Moreover, the Percent Effect in experiment [6] is 3.03%; in the experiment filed under Homo sapiens, -31.1%; in experiment [7], 7.39%; in experiment [8], 13.9%; in experiment [9] it was -5.84%.

In the case of `CC(=O)N1CCC(C(=O)c2cc(C)cnc2N)CC1`, the Percent Effect in experiment [1] is -3.36%; in experiment [2], 10.7%; in [3] it was 3.67%; in experiment [4], 3.51%; in the experiment with Trypanosoma cruzi, 3.15%; in [5], 3.03%. In addition, the Percent Effect in [6] is 7.67%; in the experiment listed under Homo sapiens it was 17.4%; in experiment [7], 4.25%; in [8], 11.5%; in experiment [9] it was -4.18%.

Take `Cc1csc(C2CCCCN2C(=O)CN(C)Cc2ccccc2)n1` (stereo not drawn): the Percent Effect was -1.2% in experiment [1]; -1.27% in [2]; 11% in [3]; 7.48% in [4]; -1.33% in the experiment with Trypanosoma cruzi; 3.23% in experiment [5]. Further, the Percent Effect was 0.515% in [6]; -0.936% in the experiment filed under Homo sapiens; 1.04% in [7]; 2.53% in [8]; 7.65% in experiment [9].

With `Cc1cccc(C)c1OCCNC(=O)NC(C)c1nncn1C` (stereo not drawn), the Percent Effect in experiment [1] is -5.7%; in experiment [2] it was 15.6%; in experiment [3] it was -1.02%; in [4], -14.1%; with Trypanosoma cruzi, 5%; in [5], -2.32%. Further, the Percent Effect in [6] is 25.8%; in the experiment listed under Homo sapiens, 18.1%; in experiment [7] it was 8.57%; in experiment [8] it was 23.5%; in experiment [9] it was -21.4%.

For the origin of these results see ChEMBL document CHEMBL3988442, “University of Dundee, Small-Polar-MMV Screening Library” (2021).
